An excerpt weighted towards active compounds, which were near 3.6% of everything screened.
ERa SRC1 pot = enhances coactivator binding to human estrogen receptor alpha; coactivator binding (% of control), % at 25.6 µM; P03372; TR-FRET ERalpha-LBD/SRC-Cy5 coactivator binding, 2 h; 100 = basal binding, no effect; 86,000 compounds, 1.3% hits; in the data active means activity above about 200%;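 further: binding measured in presence of low estradiol as agonist stimulus; 0% = peptide alone without receptor and 100% = receptor with peptide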
NFkB transloc pot = enhances IL-1B driven NFkB nuclear translocation | HUVEC IL-1B NFkB p65 nuclear translocation imaging | activation, % at 2 µM | 94,000 compounds, 0.3% hits;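 active means activation above 40%, about the mean plus 3 SD, also judged a hit on visual image review; inconclusive means activation above 40% but not a hit on visual review; inactive means activation not above 40% and no visual hit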;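 further: percent activation is computed from the nuclear over cytoplasmic p65 intensity ratio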
HUVEC tox IL1B = toxic to HUVEC cells under IL-1B stimulation | cell count reduction, % at 2 µM | HUVEC cell count loss, Hoechst imaging, IL-1B stimulated | AID 845 | 94,000 compounds, 0.41% hits;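 active means cell count reduction more than 3 SD above the screen-wide mean, cut at about 70% in these data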;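 further: normalized per plate to untreated control cells as the no-loss baseline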
ERa coact inh = blocks coactivator binding to human estrogen receptor alpha | AID 629 | TR-FRET ER-alpha LBD / SRC-1 peptide, estradiol-bound | 86,000 compounds, 1.7% hits | inhibition, % at 25.6 µM | P03372; in the data active means inhibition above about 50%;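 further: 0% = receptor plus peptide control and 100% = peptide only without receptor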
ERb SRC1 inh = blocks coactivator binding to human estrogen receptor beta | Q92731 | AID 633 | TR-FRET ER-beta LBD / SRC1-Cy5 peptide binding; receptor agonist-loaded with 1 µM estradiol | inhibition, % at 25.6 µM | 86,000 compounds, 1.3% hits;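 active means compounds whose percent inhibition of the receptor-coactivator binding signal exceeds about 50% in the single-dose screen, limit read from the data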;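 further: 0% = receptor plus peptide wells without compound and 100% = peptide-only wells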
Target sequence (Q92731 whole entry, looked up, the tested form may be a part): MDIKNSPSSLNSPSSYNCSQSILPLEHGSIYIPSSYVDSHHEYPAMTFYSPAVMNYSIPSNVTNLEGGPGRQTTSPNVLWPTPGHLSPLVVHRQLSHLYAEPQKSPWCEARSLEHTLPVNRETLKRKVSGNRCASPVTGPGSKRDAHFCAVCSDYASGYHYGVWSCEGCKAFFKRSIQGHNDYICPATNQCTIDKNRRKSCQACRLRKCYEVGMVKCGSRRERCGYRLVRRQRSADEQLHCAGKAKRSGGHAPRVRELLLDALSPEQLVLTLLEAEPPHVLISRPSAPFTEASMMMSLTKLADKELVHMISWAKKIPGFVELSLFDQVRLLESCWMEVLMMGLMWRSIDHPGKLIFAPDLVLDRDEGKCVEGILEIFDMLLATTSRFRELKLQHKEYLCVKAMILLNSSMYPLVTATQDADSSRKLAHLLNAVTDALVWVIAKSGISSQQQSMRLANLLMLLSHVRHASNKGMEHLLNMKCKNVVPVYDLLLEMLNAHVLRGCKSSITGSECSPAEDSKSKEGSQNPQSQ
IL1B NFkB inh = blocks IL-1B driven NFkB nuclear translocation in HUVEC cells. 94,000 compounds, 0.43% hits. inhibition, % at 2 µM. HUVEC IL-1B NFkB p65 nuclear translocation imaging;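 active means inhibition above about 30% together with a positive call from visual inspection of the well image, limit read from the data; inconclusive means inhibition above a set limit but visual check negative; inactive means inhibition not above a set limit, visual check negative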;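 further: nuclear over cytoplasmic p65 intensity ratio measured by imaging; 0% = IL-1B stimulated DMSO wells and 100% = unstimulated DMSO wells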
Active calls of the source: *; ? = inconclusive; · = not tested or not shown; [ ] = remark or other dose.

SMILES	ERa SRC1 pot	NFkB transloc pot	HUVEC tox IL1B	ERa coact inh	ERb SRC1 inh	IL1B NFkB inh
O=C(Cc1cnn(-c2ccccc2)c1)c1ccc(O)c(O)c1O	56	-10	-144	78*[fluorescence artefact?]	85*[fluorescence artefact?]	10
COC(=O)c1ccc2c(=O)n(Cc3ccc4c(c3)OCO4)c(SCC(=O)N3CCCC3)nc2c1	89	·	·	41	28	·
Cn1cc(/C=N/n2cnc3scc(-c4ccc(Cl)cc4)c3c2=O)c2ccccc21	·	-37	57	·	·	37*
Cc1sc2ncnc(Sc3nnc4sc5ccccc5n34)c2c1C	133	·	·	-10	-3	·
CCOC(=O)c1c(NC(C)=O)sc2c(O)c(CN3CCN(CC)CC3)ccc12	200	-4	-3	54*[fluorescence artefact?]	44	4
CCc1nc(SCc2cc(Cl)ccc2OC)n[nH]1	116	-6	20	-4	-8	6
Nc1ccc(O)c(-c2nc3ccccc3s2)c1	7	15	-1	98*[fluorescence artefact?]	64*[fluorescence artefact?]	-15
COC(=O)CSc1nc(NC#N)nc(NC(C)C)n1	102	-10	-17	-7	-11	10
CCCc1c(C)c2c(C)[nH]nc2oc1=O	121	·	·	-12	-6	·
Cc1c(CN(C)C(=O)c2sc3cc(Cl)ccc3c2Cl)cnn1C	118	8	10	7	1	-8
COCN(C#N)c1nc(OC)nc(OC)n1	110	·	·	10	55*[fluorescence artefact?]	·
COc1ccc(OCc2nc(N)nc(Nc3ccc(C)cc3)n2)cc1	105	-13	3	-12	-5	13
O=C(CN(C(=O)CSc1nc2ccccc2o1)c1ccccc1)NC1CCCCC1	·	14	3	·	·	-14
Cc1noc2ncc(C(=O)c3cc(F)ccc3O)cc12	96	30	93*	0	3	-30
CN(C)c1ccc(C=Nc2ccc(N(C)C)cc2)cc1	78	16	-4	-21	58*[fluorescence artefact?]	-16
O=C(CCC1N=C2c3ccccc3N=C(SCc3cccc(Cl)c3)N2C1=O)NCc1ccco1 (stereo unspecified)	257*[fluorescence artefact?]	19	-13	39	23	-19
CCOC(=O)c1cc2sc(C)cc2n1CC(=O)N1CCOCC1	85	-7	-13	-6	-12	7
CC(C)OCCCNC(=O)c1cc2c(s1)CS(=O)(=O)C2	120	24	-102	2	-5	-24
Cn1c(=O)c2c(SCC(=O)N3CCCc4ccccc43)nc(CC(C)(C)C)nc2n(C)c1=O	113	42*	2	2	-6	-42
CCC(=O)c1ccc(OCC(=O)Nc2nn3cnnc3s2)cc1	68	-2	0	40	38	2
COc1ccc(CNC(=O)c2nnn(Cc3ccc(OC)cc3)c2N)cc1	208*	19	-45	7	-14	-19
O=C(CCCCCCCC(=O)NCC1CCCO1)NCC1CCCO1 (stereo unspecified)	106	27	-33	-6	-2	-27
O=C(/C=C/c1ccccc1)c1cc(Br)ccc(=O)c1O	·	-5	-10	·	·	5
CCOc1ccccc1-c1nc(C(N)=O)c2[nH]c(=O)n(-c3ccc(F)cc3)c2n1	126	-7	3	10	4	6
CC(c1ccccc1)C1C(C#N)=C(N)OC2=C1C(=O)CCC2 (stereo unspecified)	·	116*	-6	·	·	-116
SMILES	ERa SRC1 pot	NFkB transloc pot	HUVEC tox IL1B	ERa coact inh	ERb SRC1 inh	IL1B NFkB inh
CCc1nnc(NC(=O)c2cccnc2)s1	92	147*	8	9	5	-147
O=C(COc1ccccc1Cl)NCc1ccncc1	102	·	·	-3	4	·
CCCOc1cccc(C2C(C(=O)c3ccc(C)o3)=C(O)C(=O)N2CCCN(C)C)c1 (stereo unspecified)	129	·	·	-1	-3	·
Cc1ccc2c(c1)c(=O)c1c3n2CCN(C(=O)CCl)C3CC1 (stereo unspecified)	29	3	1	83*[fluorescence artefact?]	72*	-3
CSCCC(/C(O)=C(\C#N)c1nc2ccccc2[nH]1)N1C(=O)c2ccccc2C1=O (stereo unspecified)	98	-2	-8	-13	2	2
CCOC(=O)c1c(NC(=O)Cn2nnc(-c3ccc(Cl)cc3)n2)sc(CC)c1C	98	-2	-13	-7	-6	2
CC12CCC(=O)N1C(C(=O)OCC(=O)Nc1sccc1C#N)CS2 (stereo unspecified)	37	4	-14	91*[fluorescence artefact?]	68*	-4
COc1cccc2cc(C(=O)N3CCN(C/C=C/c4ccccc4)CC3)c(=O)oc12	92	2	-1	-21	-11	-2
CCOCC(=O)Nc1cccc(C(=O)OCC)c1	116	29	-18	60*	-4	-29
CS(=O)(=O)c1nc(-c2ccc(Br)cc2)cc(-c2ccccc2)c1C#N	170	77*	26	21	12	-77
CCCCCOc1ccccc1C(=O)NCCC(=O)O	107	0	-13	-4	-6	0
CCCCCCCc1nc2c(=O)n(C)c3ccccc3c2o1	117	24	-27	14	19	-24
C=CCSc1nccc(-c2cc(Cl)sc2Cl)n1	118	·	·	7	2	·
CCSc1nc(C)c(CC)c(C)c1C(N)=O	98	-34	-1	9	17	34*
COc1cc2[nH]c(=O)n(CCC(=O)N3CCN(c4cccc(C)c4C)CC3)c(=O)c2cc1OC	116	5	4	53*[fluorescence artefact?]	7	-5
O=C(CCSc1nc(-c2ccco2)cc(C(F)(F)F)n1)NCc1cccs1	99	47*	-40	-14	-6	-47
Cc1nc(C)c2c(=O)cc(-c3ccccc3)[nH]c2n1	117	-4	-16	-21	-23	4
COc1ccc(CC(NC(C)=O)C(=O)NC2CCN(C(=O)NCc3ccccc3)CC2)cc1OC (stereo unspecified)	117	-8	12	-5	87*[fluorescence artefact?]	8
Cc1cc(C)cc(-c2nnc(SCC(=O)c3ccc4c(c3)OCCO4)o2)c1	221*[fluorescence artefact?]	13	-26	4	8	-13
O=C(c1ccncc1)c1ccc(Br)cc1	104	14	-64	0	-3	-14
O=C(Oc1ccc2c(c1)OCC2=O)c1ccccc1	86	21	-15	44	55*	-21
O=C(O)c1ccccc1C(=O)Nc1nccs1	·	4	-43	·	·	-4
N#Cc1c(NC(=O)c2ccc(Cn3cc(Br)cn3)o2)sc2c1CCCCC2	106	10	-16	5	18	-10
COc1nc2ccc(C)cc2cc1-c1noc(-c2cccnc2)n1	241*[fluorescence artefact?]	17	-11	19	22	-17
COc1ccc(CC(=O)Nc2ccc(-c3noc(-c4cccc(OC)c4)n3)cc2)cc1	287*[fluorescence artefact?]	8	13	38	50	-8
CCOC(=O)c1c(NC(=O)c2c(Br)cnn2CC)sc(C)c1C	110	1	39	-16	-24	-1
N/C(Cc1cccs1)=N\OC(=O)COc1ccccc1	113	12	-9	8	-2	-12
